Laboratory results as given in PubChem BioAssay AID624351 (Southern Research Specialized Biocontainment Screening …, 2012).
The whole screen tested about 2,400 compounds, of which about 1,400 (58%) were called active.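 The calls were made as follows: active = inhibition of 30% or more at any tested dose; inconclusive = primary hits over the limit that were never retested; inactive = the rest.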 The set was probably picked from earlier hits. Some of the results follow.

Test: coupled detection enzyme interference, dose response, artefact control for MgcRacGAP inhibitor project, biochemical, coupled enzyme counter-screen (AID 624351);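 also: signal is the ADP detection kit reading of free GDP without any GAP enzyme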;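 as to inhibition: 0% = median positive control wells and 100% = median negative control wells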
Details: ADP Hunter coupled enzyme counter-screen, fluorescence, no MgcRacGAP; series mostly up to 80 µM; inhibition: at the top concentration

Structure (SMILES)	inhibition	IC50
CN(C)/C=C1\NC(=S)N(c2ccccc2)C1=O		71.9 µM (active)
Cn1c(=O)[nH]c(=O)c2c1[nH]c(=S)n2Cc1ccccc1		19.2 µM (active)
CCN(CC)c1ccc(NS(=O)(=O)c2ccc(-c3ccc(=O)[nH]n3)o2)c(C)c1	7.93% (inactive)	
S=c1[nH]nc2ccccn12		24 µM (active)
COC(=O)c1[nH]c2ccccc2c1NC(=O)Oc1ccccc1		15.6 µM (active)
O=C(CCl)NCCN1C(=O)S/C(=C\c2cccnc2)C1=O	-1.45% (inactive)	
COc1cc2nc(N3CCNCC3)nc(N)c2cc1OC	6.38% (inactive)	
CN(C)c1ccc(NS(=O)(=O)c2cc(Cl)ccc2Cl)cc1		50 µM (active)
c1ccc(Nc2cc(Nc3ccccc3)[nH]n2)cc1		57.9 µM (active)
CC(=O)Oc1ccc([N+](=O)[O-])cc1N1C(=O)c2ccccc2C1=O	9.3% (inactive)	
CC(NS(=O)(=O)c1ccc(Cl)cc1)C(=O)OCC(=O)Nc1ccc(N(C)C)cc1 (stereo not given)		70.6 µM (active)
NNc1ccc([N+](=O)[O-])c2[nH][nH]c(=O)c12	-1.61% [at 10 µM] (inactive)	
C/C(CC(=O)Nc1ccc(N(C)C)cc1)=N\NC(=O)c1ccc([N+](=O)[O-])cc1		59.5 µM (active)
CCN1CCN(CC(=O)Nc2nc3ccc(OC)cc3s2)CC1	24.5% (inactive)	
CS(=O)(=O)c1ccc2c(c1)sc1nc(=O)c(/C=C3/C=CC(=O)C(O)=C3)c(N)n12		60.1 µM (active)
CN1CCc2c1nc1ccccc1c2NC(=O)CN1CCCC1	12.3% (inactive)	
CC(=O)Nc1n[nH]c(=S)s1		48.7 µM (active)
N#C/C(=C/c1ccc2c(c1)OCO2)C(=O)Nc1ccc(O)cc1		62.6 µM (active)
COCc1cc(S(=O)c2ccc(Cl)cc2)nc(C)n1 (stereo not given)	1.89% (inactive)	
CC(=O)NC(Nc1c(C)n(C)n(-c2ccccc2)c1=O)C(Cl)(Cl)Cl (stereo not given)	-1.5% (inactive)	
Cc1sc2c3ccsc3ccc2[n+]1C	0.2% (inactive)	
CCN1CCN(Cc2ccc(NC(=O)c3ccc(C)c(/C=C/c4cnc(Nc5cc(N6CCNCC6)nc(C)n5)cn4)c3)cc2C(F)(F)F)CC1	-0.63% (inactive)	

Structure (SMILES)	inhibition	IC50
CCCc1c(C)[nH]c2ccc(C(=O)O)cc2c1=S	4.17% (inactive)	
COc1cc(/C=C2/C(=O)NN(c3ccc(Cl)cc3)C2=O)cc(Br)c1O	12.1% (inactive)	
Cc1ccccc1OCCN1CCCC1	14.1% (inactive)	
COC(=O)C1=C(O)/C(=C\c2ccc(O)c(OC)c2)N=C1C		20 µM (active)
Nc1ccc(N2CCN(C(=O)c3cccs3)CC2)cc1		22.1 µM (active)
COc1ccc2nc(C)cc(N/N=C/c3cccc(OC)c3O)c2c1	25% (inactive)	
COc1cccc(Oc2cn[nH]c2-c2ccc(O)cc2O)c1		52.5 µM (active)
CCc1ccccc1NC(=S)NCC1CCN(c2ccc(OC)cc2)C1 (stereo not given)		65.3 µM (active)
CCCCOc1ccc(NC(=O)CN2CCN(CC)CC2)cc1	29.1% (inactive)	
CCN(CC)c1ccc(/C=C2/SC(=O)N(C(C)C)C2=O)o1		58.5 µM (active)
COc1ccc(NCCC(O)c2ccc(Cl)cc2)cc1 (stereo not given)		28 µM (active)
CCS(=O)(=O)NC(C)C(c1cccs1)N1CCN(c2ccc(OC)cc2)CC1 (stereo not given)		81.8 µM (active)
CN(C)c1ccc(NC(=O)COC(=O)c2ccc3c(c2)OCO3)cc1		67 µM (active)
COc1ccc(CCNc2nc(=S)[nH]c3cc(OC)c(OC)cc23)cc1OC	28.5% (inactive)	
O=C(O)CCCN1C(=O)/C(=C\c2ccco2)SC1=S	-23.9% (inactive)	
CCn1c(/C=C/c2ccc(O)cc2)nc2ccccc2c1=O		44.8 µM (active)
O=C(Nc1ccc(O)cc1)c1ccc2c(c1)C(=O)N(Cc1ccccc1)C2=O	22.7% (inactive)	
COc1cc(/C=C2\SC(=S)N(NC(=O)c3ccc(O)cc3)C2=O)ccc1O		79.5 µM (active)
COc1cc(C=c2c3ccccc3n3c2cc(-c2ccccc2)[n+]3C)cc(OC)c1OC	2.94% (inactive)	
Nc1ccc2c(c1)OC1(CCCC1)O2		26 µM (active)
Cc1cc(=O)[nH]c(N/N=C/c2ccc(O)c(O)c2)n1		20.9 µM (active)
COC1=C(Br)C(=O)c2nc(C)ccc2C1=O	-0.53% (inactive)	

Structure (SMILES)	inhibition	IC50
CCN1CCN(CCOc2ccccc2OCc2ccccc2)CC1	21.5% (inactive)	
COc1ccc(OCCn2ccnc2C)cc1	13.6% (inactive)	
COc1ccc(N2CCC(CNC(=S)Nc3cc(C)cc(C)c3)C2)cc1 (stereo not given)	28% (inactive)	
CCN(CC)c1ccc(N=Cc2c(C)[nH]c3ccccc23)cc1		41.6 µM (active)
COc1ccc(NCc2cc3ccccc3[nH]c2=O)cc1		77.4 µM (active)
CN(C)C=Nc1ccc2nc3c(cc2c1)[nH]c1ccccc13	-11.8% (inactive)	
O=C(Nc1ccc(O)cc1)c1cc2n(n1)C(C(F)(F)F)CC(c1ccco1)N2 (stereo not given)		28.7 µM (active)
CCN(CC)c1ccc(/C=N/NC(=O)c2ccoc2C)cc1	24.6% (inactive)	
CCN(CC)CCNCC(=O)Nc1ccc(Oc2ccccc2)cc1	21.4% (inactive)	
CC1(C)CC(=O)C(C(C2=C(O)CC(C)(C)CC2=O)c2cccs2)C(=O)C1 (stereo not given)	1.47% (inactive)	
C/C=C(\C)CN1CCN(c2ccc(C)cc2)CC1	14.8% (inactive)	
COc1ccc2c(c1)c(C(=O)N/N=C/c1ccc(O)c(O)c1)c(C)n2C		22 µM (active)
CN(C)/N=C/c1ccc(OC(=O)c2cccc([N+](=O)[O-])c2)cc1	-2.18% (inactive)	
COc1cc(/C=N/NC(=O)c2cnccn2)ccc1O		25.9 µM (active)
Oc1ccccc1C=NC1=NN(c2cccc(C(F)(F)F)c2)CC1		16.9 µM (active)
COc1ccc(OCCOCCN2CCN(C)CC2)cc1	25.9% (inactive)	
CN1CCN(C=NC2=NN(c3cccc(C(F)(F)F)c3)CC2)CC1		34.1 µM (active)
CCc1nnc(NC(=O)CSCc2cc(=O)n3ccsc3n2)s1	-4.29% (inactive)	
N=C1/C(=C\c2ccc(Br)o2)C(=O)N=C2SC(CC(=O)N3CCCCC3)=NN12	3.12% (inactive)	
COc1cc(/C=N/NC(=O)Cc2nnc(NC(=O)c3ccccc3)s2)ccc1O	24.7% (inactive)	
C=C1c2cccc(O)c2C(O)=C2C(=O)[C@]3(O)C(O)=C(C(N)=O)C(=O)[C@@H](N(C)C)[C@@H]3[C@@H](O)[C@H]12	-38.6% (inactive)	
